Results filed as inconclusive are left out. Active and inactive are the calls of the source. Rule for the calls, unless noted: active = hit-call score of the fitted dose curve at least 0.9, where 1 is the maximum; inactive = score below 0.9.
How the values were obtained:
[1] = CCTE_Harrill_HTTr_CellCount_MCF7: CCTE's Cell Proliferation Assessment for the High-Throughput Transcriptomics (HTTr) Platform, Harrill Lab (AID 2284012; active = hit-call score of the fitted dose curve at least 0.9, where 1 is the maximum;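 note: count of Hoechst-stained nuclei per well by high-content imaging in MCF-7 cells; cells exposed to compound for six hours; intended direction is loss of nuclei count meaning fewer cells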)
Summary of the method: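 Chemicals in eight-point dilution series are added to MCF-7 cells for six hours, nuclei are stained with Hoechst and imaged, and per-well nuclei counts are fitted in both directions relative to DMSO controls.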

[2] = molecular target: Estrogen receptor (Homo sapiens) (UniProt P03372); assay: CCTE_Deisenroth_AIME_384WELL_LUC_Active: CCTE's 384-well Estrogen Receptor Transactivation Assay with AIME metabolic competence (ERTA luciferase; metabolism positive), Deisenroth Lab (AID 2284030; active = hit-call score of the fitted dose curve at least 0.9, where 1 is the maximum)
Summary of the method: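 Readout: bioluminescent luciferase induction in VM7Luc4E2 cells 24 hour after receiving medium from a 2 h rat hepatic S9 (induced, alginate microsphere) metabolism step. Concentrations 0.002 - 200 uM; activity scaled to 17beta-estradiol positive control.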

[3] = CCTE_Deisenroth_AIME_384WELL_CTox_Active: Cytotoxicity Assessment (CTOX) in CCTE's 384-well Estrogen Receptor Transactivation Assay with AIME metabolic competence (metabolism positive), Deisenroth Lab (AID 2284037; active = hit-call score of the fitted dose curve at least 0.9, where 1 is the maximum;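 note: chemicals first conditioned 2 h by alginate-bound induced rat liver S9 before cells; activity means signal loss indicating cell death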)
Summary of the method: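 Chemicals pre-incubated 2 hours with alginate-immobilised phenobarbital/beta-naphthoflavone-induced male Sprague Dawley rat liver S9, then conditioned medium applied 24 hour to VM7Luc4E2 cells. Viability by fluorogenic protease substrate; 10-point series 0.002 - 200 uM.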

[4] = molecular target: Estrogen receptor (Homo sapiens) (UniProt P03372); assay: CCTE_Deisenroth_AIME_384WELL_LUC_Inactive: CCTE's 384-well Estrogen Receptor Transactivation Assay without AIME metabolic competence (ERTA luciferase; metabolism negative), Deisenroth Lab (AID 2284038; active = hit-call score of the fitted dose curve at least 0.9, where 1 is the maximum;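 note: VM7Luc4E2 breast cells given medium preincubated 2 h with S9-free microspheres; hits raise estrogen receptor luciferase signal so potencies reflect agonists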)
Summary of the method: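 Metabolism-negative mode: chemicals (10-point, 0.002–200 uM) held 2 h with alginate-water microspheres, then conditioned medium applied to VM7Luc4E2 cells for 24 h. Luciferase induction referenced to 17beta-estradiol.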

[5] = CCTE_Deisenroth_AIME_384WELL_CTox_Inactive: Cytotoxicity Assessment (CTOX) in CCTE's 384-well Estrogen Receptor Transactivation Assay without AIME metabolic competence (metabolism negative), Deisenroth Lab (AID 2284039; active = hit-call score of the fitted dose curve at least 0.9, where 1 is the maximum;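 note: cell viability via live-cell protease substrate cleaved to fluorescent probe; cells exposed 24 h to medium preincubated 2 h with alginate-water beads without S9; loss of fluorescence signal means loss of viability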)
Summary of the method: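 Metabolism-negative arm: chemicals (10-point, 0.002 - 200 uM) preincubated 2 h with alginate-water lids, medium moved onto VM7Luc4E2 cells for 24 h. Fluorescent live-cell protease readout; bidirectional curve fit.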

[6] = molecular target: Estrogen receptor (Homo sapiens) (UniProt P03372); assay: CCTE_Deisenroth_AIME_384WELL_LUC_Shift: CCTE's 384-well Estrogen Receptor Transactivation Assay with AIME metabolic competence data shift (ERTA luciferase; difference in metabolism positive and negative), Deisenroth Lab (AID 2284041);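 note: shift is response with S9 minus without S9 so positive means metabolism raised ER signal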
Summary of the method: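 Chemicals (0.002–200 uM, 10 points) pre-incubated 2 h with alginate-encapsulated induced male Sprague Dawley rat liver S9 or S9-free, then medium applied 24 h to VM7Luc4E2 cells; luciferase. Endpoint is per-concentration difference, S9-positive minus negative.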

[7] = CCTE_Shafer_MEA_acute_burst_number: CCTE's Neural Acute Assay for Single-Electrode Bursts, Shafer Lab (AID 2284013)
Summary of the method: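 Primary rat cortical neurons on 16-electrode MEA wells, treated on DIV 13 or 15 with compound at 0.03-40 uM. Single-electrode burst count from 40-min recordings at 37 C before and after exposure; percent change from baseline per well, DMSO negative control.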

[8] = CCTE_Shafer_MEA_acute_per_burst_spike_number_mean: CCTE's Neural Acute Assay for Average Number of Spikes Per Burst, Shafer Lab (AID 2284015);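 note: hits are decreases in mean spikes per burst versus baseline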
Summary of the method: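 Read-out: percent change in mean spikes per burst, each well's post-exposure 40-min recording versus its own 40-min baseline. Rat cortical cultures, DIV 13 or 15, compounds 0.03-40 uM; DMSO is negative control, loss-of-signal fitting.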

[9] = CCTE_Shafer_MEA_acute_interburst_interval_mean: CCTE's Neural Acute Assay for Mean Interburst Interval, Shafer Lab (AID 2284016);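 note: percent change of mean interburst interval versus each well's own pre-dose baseline; curves fitted for decrease in interburst interval relative to DMSO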
Summary of the method: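 Rat cortical cultures, DIV 13/15; 20 min equilibration, 40 min baseline, compound 0.03-40 uM, 40 min re-recording, 37 C. Spikes detected at 8x rms noise (300-5000 Hz band-pass). Endpoint: % change in interburst interval, fitted in loss direction vs DMSO.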

[10] = CCTE_Shafer_MEA_acute_burst_percentage_mean: CCTE's Neural Acute Assay for Percentage of Spikes in a Burst, Shafer Lab (AID 2284017);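 for AC50: curve fitted for loss of signal so potency reflects decreased burst percentage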
Summary of the method: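 Rat cortical cultures, DIV 13/15, 37 C. Spikes detected at 8x rms noise (300-5000 Hz band-pass). Burst spikes/total spikes averaged across electrodes per well; % change post- vs pre-treatment (40 min each), loss-of-signal fit vs DMSO.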

[11] = CCTE_Shafer_MEA_acute_burst_percentage_std: CCTE's Neural Acute Assay for Standard Deviation of Burst Percentage, Shafer Lab (AID 2284018);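 note: fitted in the negative direction so actives lower burst percentage SD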
Summary of the method: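 Rat primary cortical neurons on 48-well MEAs, DIV 13 or 15, 37 C. 40-min baseline then 40-min recording with compound (0.03-40 uM); well-level SD of per-electrode burst spike percentage, expressed as percent change from baseline.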

[12] = CCTE_Shafer_MEA_acute_per_network_burst_spike_number_std: CCTE's Neural Acute Assay for Standard Deviation of Number of Spikes in a Network Burst, Shafer Lab (AID 2284020);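 note: fitted for decrease in spike-number SD versus DMSO so actives lower it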
Summary of the method: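 Rat primary cortical neurons on 48-well MEA (16 electrodes/well), treated DIV 13 or 15 at 0.03-40 uM, ≥3 wells per compound. 40 min recordings at 37 C before and after dosing; value is percent change in network-burst spike-number SD, negative direction vs DMSO.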

[13] = CCTE_Shafer_MEA_acute_per_network_burst_electrodes_number_mean: CCTE's Neural Acute Assay for Mean Number of Electrodes in a Network Burst, Shafer Lab (AID 2284021);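 note: curves fitted for decreases only so hits reduce electrodes per burst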
Summary of the method: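 Readout: % change in mean electrodes active per network burst, post- vs pre-treatment, each well. Spikes detected at 8x rms noise after 300-5000 Hz band-pass; rat cortical cultures, DIV 13/15, compounds 0.03-40 uM, DMSO baseline.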

[14] = CCTE_Shafer_MEA_acute_network_burst_percentage: CCTE's Neural Acute Assay for Percentage of Network Bursts, Shafer Lab (AID 2284022);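 note: curves fitted for loss so actives lower network burst percentage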
Summary of the method: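 Rat cortical cultures, DIV 13/15; 20 min equilibration, 40 min baseline, compound 0.03-40 uM, 40 min recording, 37 C. Spikes: 300-5000 Hz band-pass, threshold 8x rms noise. Readout: % change in network-burst spike fraction; loss direction vs DMSO.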

[15] = CCTE_Shafer_MEA_acute_cross_correlation_area: CCTE's Neural Acute Assay for Area of Cross Correlation, Shafer Lab (AID 2284024);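 note: area under pooled inter-electrode spike cross-correlation near zero lag as percent change from own baseline; curves fitted for loss of cross-correlation area so actives lower synchrony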
Summary of the method: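 Rat cortical cultures, DIV 13/15, MEA; spikes detected at 8x rms noise (300-5000 Hz band-pass). Compound 0.03-40 uM, ≥3 wells each. Readout: % change in pooled inter-electrode cross-correlation area vs own baseline; DMSO negative control.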

[16] = CCTE_Shafer_MEA_acute_cross_correlation_HWHM: CCTE's Neural Acute Assay for Cross Correlation at Half Width at Half Maximum, Shafer Lab (AID 2284026);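 note: percent change per well from pre-dose baseline in spike cross-correlogram half width; hits are a decrease in cross-correlogram half width relative to DMSO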
Summary of the method: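 Read-out: half width at half maximum of action-potential cross-correlogram, percent change versus pre-treatment baseline, fitted in loss direction against DMSO. Rat cortical cultures, DIV 13 or 15, dosed 0.03-40 uM, 40-min recordings at 37 C.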

[17] = CCTE_Shafer_MEA_acute_synchrony_index: CCTE's Neural Acute Assay for Synchrony, Shafer Lab (AID 2284027);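 note: fitted for loss of signal so actives lower synchrony relative to DMSO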
Summary of the method: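 Readout is percent change in the unitless network synchrony index (0 low, 1 high) between a 40-min baseline and a 40-min recording in compound. Cultures were primary rat cortical neurons on MEAs, treated at 0.03-40 uM on DIV 13 or 15.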

[18] = CCTE_Shafer_MEA_dev_firing_rate_mean: CCTE's Neural Network Formation Assay for Mean Firing Rate, Shafer Lab (AID 2284031);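 for AC50: curve fitted for loss of firing so AC50 reflects decreased mean firing rate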
Summary of the method: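 Rat primary cortical neurons were seeded on multielectrode arrays and treated from plating through day 12, with redosing at each feed. Spontaneous spiking was recorded four times; mean firing rate AUC was fitted downward against DMSO.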

[19] = CCTE_Shafer_MEA_dev_per_burst_spike_percent: CCTE's Neural Network Formation Assay for Percent of Spikes in a Burst, Shafer Lab (AID 2284032);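 for AC50: fitted as a decrease in burst spike percentage below DMSO baseline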
Summary of the method: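 Rat primary cortical neurons on 16-electrode MEA wells, dosed from plating day 0 for 12 days with renewal on DIV 5 and 9; spikes-in-bursts percentage averaged over bursting electrodes, collapsed as AUC across days 5, 7, 9, 12; loss direction versus DMSO.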

[20] = CCTE_Shafer_MEA_dev_active_electrodes_number: CCTE's Neural Network Formation Assay for Number of Active Electrodes, Shafer Lab (AID 2284040; active = hit-call score of the fitted dose curve at least 0.9, where 1 is the maximum;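 for AC50: potency for loss of active electrodes versus DMSO so lower counts are hits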)
Summary of the method: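 Primary rat cortical neurons on 16-electrode MEA wells, exposed from day 0 through day 12 with compound renewed at DIV 5 and 9 feeds. Active electrodes (mean firing ≥5 spikes/min) counted at DIV 5, 7, 9, 12; trapezoidal AUC across days, loss-of-signal versus DMSO.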

Measured: AC50

Chain of Estrogen receptor (Homo sapiens) (P03372 whole entry, looked up): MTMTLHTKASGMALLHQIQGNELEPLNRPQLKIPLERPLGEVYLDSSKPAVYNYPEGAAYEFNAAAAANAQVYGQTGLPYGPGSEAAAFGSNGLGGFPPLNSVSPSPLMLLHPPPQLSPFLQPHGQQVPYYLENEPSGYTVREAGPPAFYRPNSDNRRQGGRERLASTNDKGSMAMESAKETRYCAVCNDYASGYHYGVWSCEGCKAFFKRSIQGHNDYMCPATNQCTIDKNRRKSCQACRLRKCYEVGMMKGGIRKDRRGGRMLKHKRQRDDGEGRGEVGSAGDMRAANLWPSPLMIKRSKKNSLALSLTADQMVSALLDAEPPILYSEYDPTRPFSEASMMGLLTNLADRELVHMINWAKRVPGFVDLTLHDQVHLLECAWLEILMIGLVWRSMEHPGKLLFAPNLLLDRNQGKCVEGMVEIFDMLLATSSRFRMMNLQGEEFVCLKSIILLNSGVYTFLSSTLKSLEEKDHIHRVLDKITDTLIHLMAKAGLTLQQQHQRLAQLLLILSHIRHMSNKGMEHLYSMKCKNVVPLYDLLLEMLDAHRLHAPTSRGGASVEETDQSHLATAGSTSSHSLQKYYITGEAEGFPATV

CC1(C)CN=C(NN=C(/C=C/c2ccc(C(F)(F)F)cc2)/C=C/c2ccc(C(F)(F)F)cc2)NC1
inactive: [1]

CSC(C)(C)C=NO
inactive: [1]

C/C(=N\NC(=O)Nc1cc(F)cc(F)c1)c1ncccc1C(=O)O
inactive: [1]

COP(=O)(O)OC
inactive: [1]

CCCCN(CC)C(=O)SCCC
inactive: [1] | [2] | [3] | [4] | [5] | [6]

Cc1c([N+](=O)[O-])cc2c(c1[N+](=O)[O-])C(C)(C)CC2(C)C
inactive: [1]

O=[N+]([O-])c1ccccc1
inactive: [1] | [2] | [3] | [4] | [5] | [6]

O=NN1CCCC1
inactive: [1]

Nc1ccc([N+](=O)[O-])cc1Cl
inactive: [1]

CCOP(=S)(Oc1ccc([N+](=O)[O-])cc1)c1ccccc1 (stereo not drawn)
active: [2] 19.6 µM | [4] 15.5 µM
not listed: [3] | [18] | [19] | [20]
inactive: all other assays above

CCN(CC)c1ccccc1
inactive: [1] | [2] | [3] | [4] | [5] | [6]

O=[N+]([O-])c1ccc(Cl)c(Cl)c1
inactive: [1]

CC(Cc1ccc(OCC(=O)O)cc1)NCC(O)c1csc(C(F)(F)F)n1 (stereo not drawn)
inactive: [1]

CCOP(=S)(S)OCC
inactive: [1]

CCOc1ccc(C(C)(C)COCc2cccc(Oc3ccccc3)c2)cc1
active: [9] 23.1 µM | [10] 25.4 µM | [14] 23.8 µM | [17] 28.1 µM | [18] 5.99 µM | [19] 10 µM | [20] 10 µM
not listed: [2] | [3] | [4] | [5] | [6]
inactive: all other assays above

CC(Cl)(Cl)C(=O)O
not listed: [3] | [5] | [18] | [19] | [20]
inactive: all other assays above

CCCCN(CCCC)N=O
active: [4] 85.5 µM | [6] 77.6 µM
inactive: [1] | [2] | [3] | [5]

CCOC(=O)c1ccccc1C(=O)OCC
active: [6] 45.2 µM
inactive: [1] | [2] | [3] | [4] | [5]

[N-]=[N+]=[N-]
not listed: [3] | [5] | [18] | [19] | [20]
inactive: all other assays above

CCCCc1ccccc1
inactive: [1] | [2] | [3] | [4] | [5] | [6]

CC(C)(C)N(NC(=O)c1ccc(Cl)cc1)C(=O)c1ccccc1
inactive: [1]

c1ccc2c(c1)sc1ccccc12
inactive: [1]

CC(O)C#N (stereo not drawn)
inactive: [1]

CCOP(=S)(NC(C)C)Oc1ccccc1C(=O)OC(C)C (stereo not drawn)
inactive: [1]

c1ccc2c(c1)Nc1ccccc1S2
inactive: [1] | [8] | [11] | [15] | [3] | [5] | [6]
active: [7] 3.97 µM | [9] 4.14 µM | [10] 25.8 µM | [12] 27.3 µM | [13] 7.45 µM | [14] 20 µM | [16] 36.9 µM | [17] 20 µM | [2] 41.3 µM | [4] 27.7 µM

CCC1(c2ccccc2)C(=O)N=C(O)NC1=O (stereo not drawn)
not listed: [2] | [3] | [4] | [5] | [6]
inactive: all other assays above

CCCCC(CC)COP(=O)(Oc1ccccc1)Oc1ccccc1 (stereo not drawn)
active: [10] 23.7 µM | [11] 15 µM | [16] 10.3 µM | [17] 22.1 µM | [2] 34.1 µM
inactive: all other assays above

O=C(O)C(Cl)Cl
inactive: [1]

ClC1=C(Cl)C2(Cl)C3C(Cl)C(Cl)CC3C1(Cl)C2(Cl)Cl (stereo not drawn)
active: [10] 0.29 µM | [14] 33.8 µM | [16] 4.29 µM | [17] 0.283 µM | [18] 4.35 µM | [19] 6.7 µM | [20] 5.54 µM
not listed: [2] | [3] | [4] | [5] | [6]
inactive: all other assays above

N#Cc1ccc(O)cc1
inactive: [1]

O=P(OCC(Br)CBr)(OCC(Br)CBr)OCC(Br)CBr (stereo not drawn)
inactive: [1]

O=C(O)C1C(C(=O)O)C2(Cl)C(Cl)=C(Cl)C1(Cl)C2(Cl)Cl (stereo not drawn)
not listed: [2] | [3] | [4] | [5] | [6] | [20]
inactive: all other assays above

CC(C)(C)c1ccc(O)cc1
inactive: [1]

Cc1ccc(O)cc1C
inactive: [1]

Cc1ccc(N)cc1N
not listed: [2] | [3] | [4] | [5] | [6] | [18] | [19] | [20]
inactive: all other assays above

Nc1ccc2ccccc2c1
active: [2] 13.8 µM
not listed: [18] | [19] | [20]
inactive: all other assays above

ClC(Cl)(Cl)c1ccccc1
not listed: [2] | [3] | [4] | [5] | [6] | [18] | [19] | [20]
inactive: all other assays above

From PubChem BioAssay (EPA / NIEHS)
